This passage reports growth results from PubChem BioAssay (NCI).

Test systems include SR leukemia; RPMI-8226 leukemia; OVCAR-8 ovarian; OVCAR-5 ovarian; OVCAR-4 ovarian; SK-OV-3 ovarian; IGROV1 ovarian; OVCAR-3 ovarian; HS 578T breast; NCI/ADR-RES ovarian; T-47D breast; BT-549 breast; MDA-MB-435 melanoma; SW-620 colon; MCF7 breast; HCT-116 colon; HCC-2998 colon; KM12 colon.
Assay in all cases: NCI-60 one-dose screen, 48 h (100 = growth as untreated, 0 = no growth, -100 = all killed)
Conditions in all cases: 10 µM unless noted

The panel holds about 83,000 compounds, 20% with a hit somewhere; the sample as a whole holds those more often.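 Single-concentration screen, 48 h exposure, 96-well plates. Endpoint: percent growth. Below 10 = active.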 Values without a mark were called inactive. Activity calls are given as the source filed them.

For the compound `COc1ccc(C(C)=O)cc1S(N)(=O)=O`, the growth is 104% in the experiment on SR leukemia; 98.9% in the experiment on RPMI-8226 leukemia; 96.6% in the experiment with OVCAR-8 ovarian; 102% in the experiment on OVCAR-5 ovarian; 101% in the experiment with OVCAR-4 ovarian; 115% in the experiment on SK-OV-3 ovarian. Besides, the growth in the experiment with IGROV1 ovarian was 108%; with OVCAR-3 ovarian, 108%; with HS 578T breast, 91.6%; with NCI/ADR-RES ovarian it was 98.1%; in the experiment with T-47D breast, 105%; in the experiment with BT-549 breast, 95.6%. In addition, the growth was 99.3% in the experiment on MDA-MB-435 melanoma; 103% with SW-620 colon; 96.4% in the experiment on MCF7 breast; 89% in the experiment with HCT-116 colon; 98.3% in the experiment on HCC-2998 colon; 103% in the experiment on KM12 colon.

Turning to `C[C@@H]1CC[C@@]2(OC1)O[C@H]1C[C@H]3[C@@H]4CC=C5C[C@@H](O[C@@H]6O[C@H](CO)[C@@H](O[C@@H]7O[C@@H](CO)[C@H](O)[C@H]7O)[C@H](O)[C@H]6O[C@@H]6O[C@@H](C)[C@H](O)[C@@H](O)[C@H]6O)CC[C@]5(C)[C@H]4CC[C@]3(C)[C@H]1[C@@H]2C`, the growth with SR leukemia was -58.5% (active); in the experiment on RPMI-8226 leukemia it was -60.1% (active); in the experiment with OVCAR-8 ovarian, -91.2% (active); in the experiment on OVCAR-5 ovarian, -87.7% (active); with OVCAR-4 ovarian, -90% (active); in the experiment on SK-OV-3 ovarian, -36.4% (active). Besides, the growth in the experiment on IGROV1 ovarian was -84.2% (active); in the experiment with OVCAR-3 ovarian it was -90.2% (active); with HS 578T breast it was -47.9% (active); in the experiment with NCI/ADR-RES ovarian, -85.6% (active); with T-47D breast, -22.6% (active); in the experiment with BT-549 breast, -59.4% (active). Further, the growth was -92.8% (active) with MDA-MB-435 melanoma; -86.4% (active) with SW-620 colon; -87.9% (active) in the experiment with MCF7 breast; -84% (active) with HCT-116 colon; -75.9% (active) in the experiment with HCC-2998 colon; -90.6% (active) with KM12 colon.

On to `O=C1CCCc2nc3sc4c(=O)n(-c5ccccc5Cl)nnc4c3cc21`, for which the growth with SR leukemia was 87.8%; in the experiment on RPMI-8226 leukemia, 87.6%; in the experiment with OVCAR-8 ovarian, 92.2%; in the experiment with OVCAR-5 ovarian, 100%; with OVCAR-4 ovarian, 105%; in the experiment with SK-OV-3 ovarian it was 107%. The growth in the experiment on IGROV1 ovarian is 99.9%; with OVCAR-3 ovarian, 114%; in the experiment with HS 578T breast, 99%; in the experiment on NCI/ADR-RES ovarian, 103%; in the experiment on T-47D breast it was 83.8%; in the experiment with BT-549 breast, 102%. Besides, the growth is 102% with MDA-MB-435 melanoma; 102% in the experiment on SW-620 colon; 90.4% in the experiment on MCF7 breast; 96% with HCT-116 colon; 118% in the experiment on HCC-2998 colon; 107% in the experiment on KM12 colon.

Turning to `CCOC(=O)C1CCN(c2ccc(N3C[C@@H](CNCc4ccc(C(=N)N)cc4)OC3=O)cc2)CC1`, the growth with SR leukemia is 98.2%; in the experiment on RPMI-8226 leukemia it was 96.2%; with OVCAR-8 ovarian, 101%; in the experiment with OVCAR-5 ovarian, 94.3%; with OVCAR-4 ovarian it was 105%; in the experiment with SK-OV-3 ovarian, 104%. Also, the growth is 101% in the experiment with IGROV1 ovarian; 113% in the experiment on OVCAR-3 ovarian; 102% in the experiment with HS 578T breast; 105% in the experiment with NCI/ADR-RES ovarian; 96.2% in the experiment on T-47D breast; 94.4% with BT-549 breast. Besides, the growth in the experiment with MDA-MB-435 melanoma was 104%; with SW-620 colon, 97.1%; in the experiment with MCF7 breast, 97.2%; in the experiment with HCT-116 colon, 98.9%; in the experiment on HCC-2998 colon, 108%; with KM12 colon, 98.7%.

On to `NC(=O)OCCn1cc(-c2nc(-c3c[nH]c4ncccc34)cs2)c2ccccc21`, for which the growth in the experiment on SR leukemia is 24.2%; in the experiment with RPMI-8226 leukemia it was 24.9%; with OVCAR-8 ovarian it was 41.6%; in the experiment with OVCAR-5 ovarian, 58.2%; with OVCAR-4 ovarian, 71.7%; in the experiment with SK-OV-3 ovarian, 41.6%. Further, the growth was 41.3% with IGROV1 ovarian; 27.9% in the experiment on OVCAR-3 ovarian; 41.4% in the experiment on HS 578T breast; 38.1% in the experiment with NCI/ADR-RES ovarian; 44.7% with T-47D breast; 32.8% in the experiment with BT-549 breast. In addition, the growth is -33.4% (active) with MDA-MB-435 melanoma; 8.68% (active) with SW-620 colon; 18.3% in the experiment with MCF7 breast; 30.8% in the experiment on HCT-116 colon; 71.7% in the experiment with HCC-2998 colon; 23% with KM12 colon.

For `Cc1[nH]c(/C=C/C(=O)c2ccc(C(F)(F)F)c(F)c2)c(C)c1C(=O)NCC(C)C`, the growth in the experiment with SR leukemia is 85.6%; in the experiment with RPMI-8226 leukemia, 95.8%; in the experiment on OVCAR-8 ovarian, 89.4%; in the experiment on OVCAR-5 ovarian it was 101%; in the experiment on OVCAR-4 ovarian, 101%; in the experiment with SK-OV-3 ovarian, 105%. Moreover, the growth with IGROV1 ovarian is 107%; in the experiment with OVCAR-3 ovarian it was 112%; with HS 578T breast it was 97.9%; with NCI/ADR-RES ovarian it was 98.9%; with T-47D breast, 88.2%; with BT-549 breast it was 111%. Moreover, the growth in the experiment on MDA-MB-435 melanoma was 103%; in the experiment on SW-620 colon it was 102%; in the experiment with MCF7 breast it was 86%; with HCT-116 colon, 96.7%; with HCC-2998 colon, 98.9%; in the experiment on KM12 colon, 101%.

As for `O=S(=O)(c1ccccc1)N1CCCN(c2nc(-c3ccccc3)nc3nc(-c4ccccc4)oc23)CC1`, the growth with SR leukemia is 104%; with RPMI-8226 leukemia, 98.1%; in the experiment on OVCAR-8 ovarian it was 104%; with OVCAR-5 ovarian, 106%; in the experiment with OVCAR-4 ovarian, 105%; with SK-OV-3 ovarian, 103%. The growth in the experiment on IGROV1 ovarian was 100%; in the experiment with OVCAR-3 ovarian, 117%; in the experiment on HS 578T breast, 116%; with NCI/ADR-RES ovarian it was 104%; in the experiment on T-47D breast, 99.4%; with BT-549 breast, 107%. Further, the growth in the experiment with MDA-MB-435 melanoma is 102%; with SW-620 colon, 109%; in the experiment with MCF7 breast, 90.8%; with HCT-116 colon it was 89.5%; in the experiment with HCC-2998 colon, 108%; in the experiment with KM12 colon, 113%.

As to `Cc1cc(F)ccc1S(=O)(=O)Nc1cc(-c2c(O)ccc3ccccc23)c(O)c2ccccc12`, the growth was 18.8% in the experiment on SR leukemia; 11.6% in the experiment on RPMI-8226 leukemia; 37.1% with OVCAR-8 ovarian; 56.9% with OVCAR-5 ovarian; -8.24% (active) in the experiment with OVCAR-4 ovarian; 52.3% in the experiment with SK-OV-3 ovarian. The growth was 27.6% in the experiment on IGROV1 ovarian; 17.3% with OVCAR-3 ovarian; 42.3% with HS 578T breast; 31.3% in the experiment on NCI/ADR-RES ovarian; 7.54% (active) with T-47D breast; 30.1% in the experiment on BT-549 breast. The growth in the experiment on MDA-MB-435 melanoma is 28%; in the experiment on SW-620 colon, 25.8%; in the experiment on MCF7 breast, 30.1%; in the experiment on HCT-116 colon, 5.49% (active); in the experiment with HCC-2998 colon it was -3.54% (active); with KM12 colon, 3.55% (active).
